Among all 5,500 compounds or so, about 2,000 (36%) were called active. Another 18% or so got no clear call; they are omitted. Cut-off read from the data, not from the text of the source: active = normalized growth mostly below about 0.91 (no sharp cut-off); inconclusive = no clear call, values can overlap the other calls; inactive = mostly above about 0.92. The list shows a part of the results.
Assay: chemical genetic growth profiling, strain panel (AID 1159580);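 note: tested at 20 µM; growth read once vehicle control cultures reached saturation at 30 °C; 1 = growth at the plate median or of vehicle wells; lower values mean less growth of the strain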
Conditions: S. cerevisiae deletion strains, growth OD
[1] = locus YDL101C, strain DUN1, active compounds read low
[2] = locus YDR150W, strain NUM1, active compounds read low
[3] = locus YGR078C, strain PAC10, active compounds read low
[4] = locus YHR030C, strain SLT2, active compounds read low
[5] = locus YJR075W, strain HOC1, active compounds read low
[6] = locus YPL241C, strain CIN2, active compounds read low

Measured: normalized growth

O=C(O)CCCNCc1cccc2ccccc12
inactive: locus YAL013W, strain DEP1, active compounds read low 1.01 | locus YBR229C, strain ROT2, active compounds read low 1.01 | [1] 0.998 | [2] 0.984 | locus YEL061C, strain CIN8, active compounds read low 1.01 | [3] 1.01 | locus YGR229C, strain SMI1, active compounds read low 1 | [4] 1.02 | locus YHR087W, strain rtc3, active compounds read low 1.01 | locus YJL187C, strain SWE1, active compounds read low 1 | locus YJR043C, strain POL32, active compounds read low 1.01 | [5] 0.974 | locus YKL190W, strain CNB1, active compounds read low 1 | locus YLR039C, strain RIC1, active compounds read low 1 | locus YLR058C, strain SHM2 (second series), active compounds read low 1 | locus YLR085C, strain ARP6, active compounds read low 1.01 | locus YLR262C, strain YPT6, active compounds read low 0.999 | locus YML094W, strain GIM5, active compounds read low 1.07 | locus YMR219W, strain ESC1, active compounds read low 0.992 | locus YMR263W, strain SAP30, active compounds read low 1 | locus YNL153C, strain GIM3, active compounds read low 0.992 | locus YNL298W, strain CLA4 (second series), active compounds read low 1 | locus YNL322C, strain KRE1, active compounds read low 1.01 | locus YNR030W, strain Alg12, active compounds read low 1 | locus YPL055C, strain LGE1, active compounds read low 1.03 | [6] 1.06 | locus YPR135W, strain CTF4, active compounds read low 1.05

CCc1cccc(N(C)C(N)=Nc2cccc3ccccc23)c1
inactive: locus YAL040C, strain CLN3, active compounds read low 0.98 | locus YCL061C, strain MRC1 (second series), active compounds read low 0.989 | [2] 0.998 | locus YER002W, strain NOP16, active compounds read low 1.03 | [3] 0.97 | [5] 0.983 | locus YNL175C, strain NOP13, active compounds read low 1.03 | locus YNL197C, strain WHI3, active compounds read low 1 | locus YNL224C, strain SQS1, active compounds read low 0.993 | locus YOR083W, strain WHI5 (second series), active compounds read low 0.931 | [6] 0.989

N/C(Cc1cccc2ccccc12)=N/OC(=O)c1ccc(Cl)cc1
inactive: locus YAR019C, strain CDC15, active compounds read low 0.954 | locus YBL105C, strain PKC1, active compounds read low 0.952 | locus YBR135W, strain CKS1, active compounds read low 0.947 | locus YBR136W, strain MEC1, active compounds read low 0.93 | locus YBR160W, strain CDC28, active compounds read low 0.928 | locus YDL017W, strain CDC7, active compounds read low 0.949 | locus YDL028C, strain MPS1, active compounds read low 0.916 | [1] 0.961 | locus YDL108W, strain KIN28, active compounds read low 0.934 | locus YDL132W, strain cdc53, active compounds read low 0.951 | locus YDL214C, strain PRR2, active compounds read low 0.85 | locus YDR052C, strain DBF4, active compounds read low 0.967 | locus YDR054C, strain cdc34, active compounds read low 0.952 | locus YDR226W, strain ADK1, active compounds read low 0.954 | locus YDR477W, strain SNF1, active compounds read low 0.937 | locus YER123W, strain YCK3, active compounds read low 0.878 | locus YER133W, strain GLC7, active compounds read low 0.889 | locus YFL009W, strain cdc4, active compounds read low 0.938 | locus YFL029C, strain CAK1, active compounds read low 0.936 | locus YFR003C, strain YPI1, active compounds read low 0.955 | locus YFR019W, strain FAB1, active compounds read low 0.928 | locus YFR028C, strain CDC14, active compounds read low 0.956 | locus YGR040W, strain KSS1, active compounds read low 0.937 | locus YGR052W, strain FMP48, active compounds read low 0.941 | locus YGR092W, strain DBF2, active compounds read low 0.931 | locus YHR079C, strain IRE1, active compounds read low 0.965 | locus YHR082C, strain KSP1, active compounds read low 0.953 | locus YHR205W, strain SCH9, active compounds read low 0.835 | locus YIL147C, strain SLN1, active compounds read low 0.94 | locus YJL095W, strain BCK1, active compounds read low 0.874 | locus YJL128C, strain PBS2, active compounds read low 0.935 | locus YJL157C, strain FAR1, active compounds read low 0.899 | locus YJR016C, strain ILV3, active compounds read low 0.962 | locus YJR066W, strain TOR1 (second series), active compounds read low 0.879 | locus YJR066W, strain TOR1, active compounds read low 0.847 | locus YKL048C, strain ELM1, active compounds read low 0.967 | locus YKL067W, strain YNK1, active compounds read low 0.846 | locus YKL101W, strain HSL1, active compounds read low 0.939 | locus YKL193C, strain SDS22, active compounds read low 0.978 | locus YKL203C, strain TOR2, active compounds read low 0.969 | locus YLR133W, strain CKI1, active compounds read low 0.876 | locus YLR403W, strain SFP1, active compounds read low 0.919 | locus YML070W, strain DAK1, active compounds read low 0.892 | locus YMR001C, strain CDC5, active compounds read low 0.963 | locus YMR205C, strain PFK2 (second series), active compounds read low 0.872 | locus YMR277W, strain FCP1, active compounds read low 0.925 | locus YNL006W, strain LST8, active compounds read low 0.977 | locus YNL020C, strain ARK1, active compounds read low 0.909 | locus YNL161W, strain CBK1, active compounds read low 0.963 | locus YNL183C, strain NPR1, active compounds read low 0.92 | locus YNL207W, strain RIO2, active compounds read low 0.932 | locus YNL222W, strain SSU72, active compounds read low 0.95 | locus YNL307C, strain MCK1 (second series), active compounds read low 0.941 | locus YOL078W, strain AVO1, active compounds read low 0.943 | locus YOL136C, strain PFK27, active compounds read low 0.927 | locus YOR061W, strain CKA2, active compounds read low 0.892 | locus YOR119C, strain RIO1, active compounds read low 0.917 | locus YOR231W, strain MKK1, active compounds read low 0.926 | locus YOR329C, strain SCD5, active compounds read low 0.968 | locus YPL031C, strain PHO85, active compounds read low 0.915 | locus YPL153C, strain RAD53, active compounds read low 0.927 | locus YPL204W, strain HRR25, active compounds read low 0.922 | locus YPL209C, strain IPL1, active compounds read low 0.964 | locus YPL256C, strain CLN2, active compounds read low 0.888 | locus YPR025C, strain CCL1, active compounds read low 0.947 | locus YPR106W, strain ISR1, active compounds read low 0.986 | locus YPR111W, strain DBF20, active compounds read low 0.916 | strain NNK1, active compounds read low 0.948 | strain TSCII, active compounds read low 0.926
active: [4] 0.666 | locus YLR113W, strain HOG1, active compounds read low 0.858

Source: PubChem BioAssay AID1159580 (chemical genetic matrix, 2015)
